Laboratory results as given in PubChem BioAssay AID1159580 (chemical genetic matrix, 2015).
The campaign covered roughly 5,500 compounds. About 2,000 (36%) were called active. Roughly 18% stayed inconclusive and do not appear here. Rule as the data show it: active = normalized growth mostly below about 0.91 (no sharp cut-off); inconclusive = no clear call, values can overlap the other calls; inactive = mostly above about 0.92. Some of the results follow.

Experiment: chemical genetic growth profiling, strain panel (AID 1159580);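 also: tested at 20 µM; growth read once vehicle control cultures reached saturation at 30 °C; 1 = growth at the plate median or of vehicle wells; lower values mean less growth of the strain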
Settings: growth OD

Measured: normalized growth

Cc1cc(=O)c2c(O)c(C)c(O)cc2o1
inactive: S. cerevisiae deletion strains, locus YJL187C, strain SWE1, stronger effect = lower value 1 | S. cerevisiae deletion strains, locus YJR043C, strain POL32, stronger effect = lower value 0.992 | S. cerevisiae deletion strains, locus YKL009W, strain mrt4, stronger effect = lower value 0.961 | S. cerevisiae deletion strains, locus YKL068W, stronger effect = lower value 1 | S. cerevisiae deletion strains, locus YKL085W, strain MDH1 (second series), stronger effect = lower value 0.996 | S. cerevisiae deletion strains, locus YKL085W, strain MDH1, stronger effect = lower value 0.996 | S. cerevisiae deletion strains, locus YKL160W, strain elf1, stronger effect = lower value 1.02 | S. cerevisiae deletion strains, locus YKR026C, strain gcn3, stronger effect = lower value 1.02 | S. cerevisiae deletion strains, locus YKR091W, strain srl3, stronger effect = lower value 1.02 | S. cerevisiae deletion strains, locus YLL001W, strain dnm1, stronger effect = lower value 1.02 | S. cerevisiae deletion strains, locus YLL026W, stronger effect = lower value 1.01 | S. cerevisiae deletion strains, locus YLL041C, strain sdh2, stronger effect = lower value 1.02 | S. cerevisiae deletion strains, locus YLR027C, strain aat2, stronger effect = lower value 1 | S. cerevisiae deletion strains, locus YLR039C, strain RIC1, stronger effect = lower value 1.1 | S. cerevisiae deletion strains, locus YLR058C, strain SHM2, stronger effect = lower value 0.978 | S. cerevisiae deletion strains, locus YLR102C, strain apc9, stronger effect = lower value 0.976 | S. cerevisiae deletion strains, locus YLR221C, strain rsa3, stronger effect = lower value 1.01 | S. cerevisiae deletion strains, locus YLR258W, strain gsy2, stronger effect = lower value 1.01 | S. cerevisiae deletion strains, locus YLR262C, strain YPT6 (second series), stronger effect = lower value 1.01 | S. cerevisiae deletion strains, locus YLR262C, strain YPT6, stronger effect = lower value 1.12 | S. cerevisiae deletion strains, locus YLR268W, strain sec22, stronger effect = lower value 0.957 | S. cerevisiae deletion strains, locus YLR320W, strain mms22, stronger effect = lower value 1.04 | S. cerevisiae deletion strains, locus YLR330W, strain CHS5, stronger effect = lower value 0.998 | S. cerevisiae deletion strains, locus YLR342W, strain FKS1, stronger effect = lower value 1.01 | S. cerevisiae deletion strains, locus YLR357W, strain rsc2, stronger effect = lower value 1.02 | S. cerevisiae deletion strains, locus YLR370C, strain arc18, stronger effect = lower value 1.04 | S. cerevisiae deletion strains, locus YLR371W, strain rom2, stronger effect = lower value 0.954 | S. cerevisiae deletion strains, locus YLR384C, strain iki3, stronger effect = lower value 1.01 | S. cerevisiae deletion strains, locus YLR418C, strain cdc73, stronger effect = lower value 0.854 | S. cerevisiae deletion strains, locus YML016C, strain PPZ1, stronger effect = lower value 1.01 | S. cerevisiae deletion strains, locus YML032C, strain rad52, stronger effect = lower value 0.929 | S. cerevisiae deletion strains, locus YML120C, strain ndi1, stronger effect = lower value 1.02 | S. cerevisiae deletion strains, locus YML124C, strain tub3, stronger effect = lower value 0.99 | S. cerevisiae deletion strains, locus YMR058W, strain fet3, stronger effect = lower value 1.03 | S. cerevisiae deletion strains, locus YMR078C, strain ctf18, stronger effect = lower value 0.983 | S. cerevisiae deletion strains, locus YMR125W, strain sto1, stronger effect = lower value 0.989 | S. cerevisiae deletion strains, locus YMR129W, stronger effect = lower value 1.02 | S. cerevisiae deletion strains, locus YMR205C, strain PFK2, stronger effect = lower value 1.01 | S. cerevisiae deletion strains, locus YMR223W, strain ubp8, stronger effect = lower value 0.963 | S. cerevisiae deletion strains, locus YMR231W, strain pep5, stronger effect = lower value 1.02 | S. cerevisiae deletion strains, locus YMR307W, strain GAS1, stronger effect = lower value 0.989 | S. cerevisiae deletion strains, locus YNL067W, strain RPL9B, stronger effect = lower value 0.971 | S. cerevisiae deletion strains, locus YNL071W, strain lat1, stronger effect = lower value 1.02 | S. cerevisiae deletion strains, locus YNL128W, strain TEP1, stronger effect = lower value 0.993 | S. cerevisiae deletion strains, locus YNL209W, strain ssb2, stronger effect = lower value 1.02 | S. cerevisiae deletion strains, locus YNL233W, strain BNI4, stronger effect = lower value 0.956 | S. cerevisiae deletion strains, locus YNL248C, strain rpa49, stronger effect = lower value 1.01 | S. cerevisiae deletion strains, locus YNL250W, strain rad50, stronger effect = lower value 0.967 | S. cerevisiae deletion strains, locus YNL271C, strain bni1, stronger effect = lower value 0.993 | S. cerevisiae deletion strains, locus YNL298W, strain CLA4, stronger effect = lower value 0.969 | S. cerevisiae deletion strains, locus YNL307C, strain MCK1, stronger effect = lower value 0.971 | S. cerevisiae deletion strains, locus YNL322C, strain KRE1 (second series), stronger effect = lower value 1.02 | S. cerevisiae deletion strains, locus YNL322C, strain KRE1, stronger effect = lower value 0.994 | S. cerevisiae deletion strains, locus YNR049C, strain mso1, stronger effect = lower value 1.01 | S. cerevisiae deletion strains, locus YNR052C, strain pop2, stronger effect = lower value 0.987 | S. cerevisiae deletion strains, locus YOL006C, strain TOP1, stronger effect = lower value 0.946 | S. cerevisiae deletion strains, locus YOL012C, strain htz1 1.07 | S. cerevisiae deletion strains, locus YOL147C, strain pex11, stronger effect = lower value 0.966 | S. cerevisiae deletion strains, locus YOR001W, strain rrp6, stronger effect = lower value 1.03 | S. cerevisiae deletion strains, locus YOR061W, strain CKA2, stronger effect = lower value 1.02 | S. cerevisiae deletion strains, locus YOR069W, strain VPS5, stronger effect = lower value 1 | S. cerevisiae deletion strains, locus YOR070C, strain gyp1, stronger effect = lower value 1.02 | S. cerevisiae deletion strains, locus YOR080W, strain dia2, stronger effect = lower value 1.02 | S. cerevisiae deletion strains, locus YOR083W, strain WHI5, stronger effect = lower value 1.01 | S. cerevisiae deletion strains, locus YOR106W, strain vam3, stronger effect = lower value 1.02 | S. cerevisiae deletion strains, locus YOR136W, strain idh2, stronger effect = lower value 0.949 | S. cerevisiae deletion strains, locus YOR144C, strain elg1, stronger effect = lower value 0.988 | S. cerevisiae deletion strains, locus YOR184W, strain ser1, stronger effect = lower value 0.986 | S. cerevisiae deletion strains, locus YOR265W, strain rbl2, stronger effect = lower value 1.01 | S. cerevisiae deletion strains, locus YOR270C, strain vph1, stronger effect = lower value 1.07 | S. cerevisiae deletion strains, locus YOR290C, strain snf2, stronger effect = lower value 1.03 | S. cerevisiae deletion strains, locus YOR316C, strain cot1, stronger effect = lower value 0.983 | S. cerevisiae deletion strains, locus YPL051W, strain arl3, stronger effect = lower value 1.02 | S. cerevisiae deletion strains, locus YPL078C, strain atp4, stronger effect = lower value 1.03 | S. cerevisiae deletion strains, locus YPL106C, strain sse1, stronger effect = lower value 1.03 | S. cerevisiae deletion strains, locus YPL240C, strain hsp82, stronger effect = lower value 1.01 | S. cerevisiae deletion strains, locus YPL241C, strain CIN2, stronger effect = lower value 0.997 | S. cerevisiae deletion strains, locus YPR119W, strain clb2, stronger effect = lower value 0.99 | S. cerevisiae deletion strains, locus YPR141C, strain kar3, stronger effect = lower value 1.01 | S. cerevisiae deletion strains, locus YPR167C, strain met16, stronger effect = lower value 0.957 | S. cerevisiae deletion strains, strain wtn01, stronger effect = lower value 0.97 | S. cerevisiae strains, strain wild type, stronger effect = lower value 1.02
active: S. cerevisiae deletion strains, locus YKR001C, strain vps1, stronger effect = lower value 0.888 | S. cerevisiae deletion strains, locus YPR163C, strain tif3, stronger effect = lower value 0.866
